# In PubChem BioAssay AID463173 (ICCB-Longwood Screening Facility, Harvard Medical School, 2010):
# In all, about 52,000 compounds went through this assay and about 4,300 (8.3%) were called active. The list comes from a sample in which actives are over-represented; it also holds similar structures and randomly drawn compounds. Unmarked numbers belong to inactive results. Cut-off read from the data, not from the text of the source: active = survival mostly below about 52% (no sharp cut-off); inactive = mostly above about 56%.
# Test system: DeltatarO mutant
# Test: growth inhibition of S. aureus wild type versus tarO mutant, primary screen, teichoic acid synthesis inhibitors, RN4220, OD600 (AID 463173)
# Conditions: OD600, 18 h, stronger effect = lower value, screened at 18.75 µg/mL (by protocol)
row,SMILES,survival
1,CCc1ccccc1NC(=O)Nc1nnc(N(C)Cc2ccccc2)s1,60%
2,O=C(CSc1nc(=O)n(CCN2CCOCC2)c2c1CCC2)Nc1ccc(F)cc1F,124%
3,Cc1ccc(CNC(=O)CCCc2nnc3n(CC(C)C)c(=O)c4sccc4n23)cc1,101%
4,CCOc1ccc(CNC(=O)C(C)n2ncn3cccc3c2=O)cc1 (centres undefined),69%
5,COc1ccc(C(=O)NCc2ccc3c(c2)CCN3C(=O)c2ccc(C)cc2)cc1,82%
6,Cc1ccc(CCNC(=O)C(CC(C)C)NS(=O)(=O)c2ccc3c(c2)oc(=O)n3C)cc1 (centres undefined),93%
7,COC(=O)c1ccc2c(=O)n(CCCCCC(=O)NCCc3ccccc3)c(=O)[nH]c2c1,79%
8,COc1ccc(NC(=O)c2cc(-c3ccc(F)cc3)no2)cc1OC,71%
9,O=C1SC(Nc2ccc(Cl)cc2)C(=O)N1Cc1ccccc1 (centres undefined),107%
10,COc1ccc(CN(Cc2ccco2)C(=O)c2cc3ccccc3oc2=O)c(OC)c1,40% (active)
11,COc1ccc(Nc2nc(-c3ccc(C)cc3)nc3ccccc23)c(OC)c1,75%
12,Cc1cc(C)cc(NC(=O)c2cccc(C(=O)Nc3cc(C)cc(C)c3)c2)c1,129%
13,Cc1nc2nc(NC(=O)c3ccc(Cl)cc3)[nH]n2c(=O)c1Cc1ccccc1,105%
14,COc1ccc(-c2c3c(=O)n(C)c(=O)n(C)c3c3n2-c2ccccc2NC3c2ccc(OC)cc2)cc1 (centres undefined),74%
15,CCOC(=O)C1CCN(C(=O)c2ccc3c(c2)sc2nc(-c4ccc(C)cc4)cn23)CC1,98%
16,CC1CCN(c2nc3c(S(=O)(=O)c4ccccc4)nnn3c3ccc(Cl)cc23)CC1,69%
17,COc1ccc(/C=C/C(=O)Nc2nc3n(n2)C(c2ccccc2)C=C(c2ccccc2)N3)cc1 (centres undefined),70%
18,COc1ccc(C(=O)COC(=O)CCCC(=O)Nc2cc(C(F)(F)F)ccc2Cl)cc1,53%
19,COc1ccc(C2C=C(c3ccc(F)cc3)Nc3nc(-c4ccc(Cl)cc4)nn32)cc1 (centres undefined),104%
20,CCCOc1ccc(NC(=O)CC2C(=O)N(c3ccc(C)cc3)C(=O)N2Cc2cccc(OC)c2)cc1 (centres undefined),46% (active)
21,C=CCc1c(C)[nH]c2c(OC)cccc2c1=S,82%
22,Cc1ccccc1-n1nc(CO)c(C(=O)NCc2cccs2)n1,79%
23,O=S(=O)(Nc1nc2ccccc2nc1Nc1ccccc1Br)c1ccccc1,112%

row,SMILES,survival
1,O=S(=O)(NCCc1nnc2ccc(SCc3ccc(Cl)cc3Cl)nn12)c1ccccc1,37% (active)
2,O=C(NCc1ccccc1)c1ccc2c(c1)N(Cc1cccc(Cl)c1)C(=O)c1ccccc1S2(=O)=O,93%
3,CCc1ccccc1NC(=O)CN(c1ccc(OC)cc1)S(=O)(=O)c1c(C)n[nH]c1C,74%
4,COCCCn1c(=N)c(S(=O)(=O)c2ccccc2)cc2c(=O)n3cc(C)ccc3nc21,68%
5,CCOC(=O)c1cccc(NC(=O)Cc2ccc(NC(=O)N3CCCCc4ccccc43)cc2)c1,76%
6,CC(C)c1ccc(C2N=C(N)Nc3nc4ccccc4n32)cc1 (centres undefined),101%
7,Cc1ccc2nc(Cl)c3cc(C(=O)NCCCN(C)Cc4ccccc4)sc3c2c1,-9% (active)
8,COc1ccc(Nc2c3c(nc4ccc(NC(=O)c5cc(Cl)ccc5OC)cc24)CCCC3)cc1OC,70%
9,Cc1ccc(S(=O)(=O)c2nc(S(=O)(=O)c3ccc(C)cc3)c(NCCCOC(C)C)s2)cc1,75%
10,CCOC(=O)c1cc2c(=O)n3ccccc3nc2n(Cc2ccco2)c1=NC(=O)c1ccc(F)cc1,43% (active)
11,CCC1CCCCN1C1CC(=O)N(c2ccc(NC(C)=O)cc2)C1=O (centres undefined),96%
12,O=C(Cn1c(=O)c2cccn2c2ccccc21)Nc1cc(F)ccc1F,44%
13,Cc1cccc(-n2cc(-c3ccccc3)c3c(N4CCC(C)CC4)ncnc32)c1,90%
14,Cc1ccccc1OCC(=O)Nc1ccc(-c2nc3ncccc3o2)cc1,60%
15,COc1ccc(OC)c(CNC(=O)CCCn2c(=O)c3cccn3c3cccnc32)c1,97%
16,Cc1ccc(C(c2ccccc2)c2c(C)[nH]c3ccccc23)s1 (centres undefined),26% (active)
17,COc1ccc(CCNC(=O)c2ccc(Cn3c(SCc4ccccc4)nc4cccnc43)cc2)cc1,92%
18,CCOc1nc(NC(=O)NS(=O)(=O)Oc2ccccc2)nc(-c2ccccc2)n1,70%
19,COc1ccc2c(c1)-c1nc(NC(=O)c3ccccc3F)sc1CC2,2% (active)
20,Cc1cc(N2CCN(C)CC2)nc2ccc(NC(=O)Nc3ccc(F)cc3F)cc12,73%
21,CC1=C(C(=O)Nc2ccccc2Cl)C(c2cccs2)n2ncnc2N1 (centres undefined),101%
22,CCc1nnc(NC(=O)c2nc(SC)ncc2Cl)s1,109%
23,CCOC(=O)c1c(C)n(-c2ccccc2)c2ccc(OC(=O)COc3ccccc3)cc12,70%

row,SMILES,survival
1,CCCSCCCNC(=O)C1CCN(C(=O)c2cc3sccc3n2C)CC1,109%
2,Cc1ccc(C2c3c(-c4ccccc4O)n[nH]c3C(=O)N2CCc2ccccc2)cc1 (centres undefined),32% (active)
3,Cc1cc2[nH]c(=O)c(=O)[nH]c2cc1S(=O)(=O)N1CCN(c2cccc(C(F)(F)F)c2)CC1,78%
4,CCCCN(c1ccccc1)S(=O)(=O)c1cc2c3c(c1)C(C)C(=O)N3CCC2 (centres undefined),69%
5,COc1cccc(Cn2c(SCC(=O)N(C)c3ccccc3)nc3ccccc32)c1,-4% (active)
6,O=S(=O)(Nc1nc2n(n1)C(c1ccc(F)cc1)C=C(c1ccccc1)N2)c1ccc(Cl)cc1 (centres undefined),10% (active)
7,Cc1cccc(Oc2nc3c(c(=O)n(C)c(=O)n3C)n2Cc2ccccc2)c1C,53%
8,C=CCn1c(C)c(C=C(C#N)C#N)c2ccccc21,99%
9,Cc1ccc(C(=O)NCCC(C)C)cc1NC(=O)c1nsc2ccccc12,73%
10,COc1ccc(CCC(=O)NCCc2csc(-c3ccc(C(F)(F)F)cc3)n2)cc1,73%
11,CCc1ccc(NC(=O)Cn2c(-c3cncs3)nc3ccccc32)cc1,59%
12,Cc1cc(NC(=O)CSc2ccccc2)no1,88%
13,O=C1OCCC1Sc1nc2ccccc2n1Cc1ccccc1 (centres undefined),73% (active)
14,CCOc1ccccc1C1C(C(=O)Nc2ccccc2OC)=C(C)Nc2nc3ccccc3n21 (centres undefined),59% (active)
15,Cc1ccc(C)c(Cn2c(=O)n(-c3ccccc3)c(=O)c3c4c(sc32)CCCC4)c1,120%
16,O=C1CC(c2nc3ccccc3[nH]2)CN1c1cccc(Cl)c1 (centres undefined),81%
17,O=C(NCCc1nc2ccccc2n1Cc1ccccc1F)c1ccc(F)cc1,81%
18,COc1ccccc1C(=O)Nc1c(C(=O)NC(C)(C)C)oc2ccccc12,99%
19,CCOC(=O)c1cc(-c2ccccc2)n(CCC(=O)Nc2ccc(OC)c(Cl)c2)c1C,92%
20,CC(C)(C)OC(=O)N1CCC(c2c(C(=O)NCCN3CCc4ccccc4C3)cnn2-c2ccc(F)cc2F)CC1,70%
21,COc1cccc2sc(N(Cc3cccnc3)C(=O)c3ccc4c(c3)OCCO4)nc12,72%
22,Cc1ccc(Cn2c(CO)cnc2SCC(=O)Nc2ccc(C)c(Cl)c2)cc1,-5% (active)
23,COc1ccc(Cn2c(CO)cnc2SCC(=O)NCc2ccco2)cc1,-5% (active)

row,SMILES,survival
1,CCCOC(=O)c1c(NC(=O)C2c3ccccc3Oc3ccccc32)sc2c1CCC(C)C2 (centres undefined),82%
2,O=C(CNC(=O)c1ccc(Cl)cc1)OCc1cc(=O)n2nc(C3CCCCC3)sc2n1,90%
3,CC1CCN(C(=O)Cn2c(SCC(=O)Nc3ccc(F)cc3)nc3ccccc32)CC1,96%
4,CCOc1cc(C(=O)Nc2ccc3c(c2)n(C)c(=O)c(=O)n3C)cc(OCC)c1OCC,84%
5,Cc1ccc(CCNC(=O)c2ccc(CSCc3ccccc3C)o2)cc1,32% (active)
6,CCC1CN(C(=O)N2CCC(C(=O)Nc3ccccc3F)CC2)c2ccccc2O1 (centres undefined),74%
7,Cc1c(Cl)cccc1-n1ncc(C(=O)Nc2ccc(Br)cc2F)c1C1CCNCC1,87%
8,Cc1ccc(C)c(N2CCN(C(=O)c3ccc(NC(=O)c4nsc5ccccc45)cc3)CC2)c1,67%
9,COC(=O)C(NC(=O)CC(C)C)(Nc1nc2c(s1)CCCC2)C(F)(F)F (centres undefined),120%
10,CCCOC(=O)c1c(NC(=O)c2nc3ncccn3n2)sc(C(=O)OCC)c1C,68%
11,COc1ccc(C2C(C(=O)Nc3ccccc3)=C(C)Nc3nc(-c4ccccc4)nn32)cc1OC (centres undefined),85%
12,COc1ccc(CNc2nc(-c3ccc(Cl)cc3)nn2C(=O)c2ccccc2)cc1,36% (active)
13,CCN(Cc1ccccc1)C(=O)c1cc2c(=O)[nH]c3ccc(C)cc3c2s1,49%
14,CCCSc1ncc(Cl)c(C(=O)NCc2ccc(C)cc2)n1,57%
15,Cc1ccc(N2CC(NC(=O)/C=C\c3ccc4c(c3)OCO4)CC2=O)cc1 (centres undefined),91%
16,CC1CCCCN1C(=O)CSc1nc(-c2ccccc2)no1 (centres undefined),83%
17,Cc1cccc(NC(=O)c2c(NC(=O)c3cccs3)sc3c2CCC(C)C3)c1 (centres undefined),60%
18,Cc1ccc(CNC(=O)c2ccc(-c3nc(CN4CCc5ccccc54)c(C)o3)cc2)cc1,84%
19,c1ccc(Cc2[nH]nc3ccccc23)cc1,89%
20,O=S(=O)(c1ccc(Br)cc1)c1nc(-c2ccco2)oc1SCc1ccccc1Cl,149%
